Source: PubChem BioAssay
Activity calls are given as the source filed them.

Experiments:
[1] = tested on: Human papillomavirus type 1a protein E7 (residues 44-93); experiment: HPV1a E7 fragment binders on microarrays, primary screen, biochemical, small-molecule microarray, residues 44-93, 635 nm fluorescence (AID 1108); settings: small-molecule microarray binding, fluorescence 635 nm; higher = more signal;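 also: E7 fragment applied at 1 µg/mL in TBST for 1 h at 4 C; score combines spot fluorescence with its signal to noise ratio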
[2] = modulators of HCV replicon luciferase signal, primary screen, HCV replication inhibitor project, Huh7 cells, luciferase reporter (AID 1109); settings: 48 h, higher = more signal;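 also: huh7 hepatoma cells harbouring a luciferase neomycin HCV replicon reporter; luciferase luminescence as measure of HCV replicon replication; test concentration not given here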
[3] = biological target: Left-right determination factor 2 (Homo sapiens) (UniProt O00292); experiment: LEFTY2 binders on small-molecule microarrays, primary screen, biochemical, small-molecule microarray, 635 nm fluorescence scan (AID 1110); settings: LEFTY2 binding, higher = more signal
[4] = biological target: Calmodulin-1 (Homo sapiens) (UniProt P0DP23); experiment: CALM1 binders on microarrays, EGTA buffer, profiling panel, biochemical, small-molecule microarray, Cy5-labelled CALM1 (AID 1111); settings: Cy5-CALM1 binding fluorescence, higher = more signal;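 also: labelled calmodulin applied in Tris saline Tween buffer holding calcium plus EGTA and DTT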
[5] = biological target: Calmodulin-1 (Homo sapiens) (UniProt P0DP23); experiment: calcium-bound CALM1 binders on microarrays, profiling panel, artefact control for SMM control-protein annotation, biochemical, small-molecule microarray, Cy5-labelled CALM1, plus calcium (AID 1112); settings: Cy5-CALM1 binding fluorescence, higher = more signal;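 also: score merges spot fluorescence with signal to noise from triplicate slides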
[6] = small-molecule microarray binders of probe aWnt5a, primary screen, biochemical, biotinylated probe, 635/667 nm fluorescence (AID 1113); settings: higher = more signal;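 also: score merges 667 nm fluorescence intensity with signal-to-noise per printed feature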
[7] = small-molecule microarray binders of probe aShh, primary screen, biochemical, biotinylated probe, 635/667 nm fluorescence (AID 1114); settings: higher = more signal;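 also: probe is biotin-labelled aShh protein from a stem cell growth factor screen; measures binding of labelled protein to compounds printed on the slide; score merges feature fluorescence at 667 nm with signal-to-noise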
[8] = small-molecule microarray binders of probe aNog, primary screen, biochemical, biotinylated probe, 635/667 nm fluorescence (AID 1115); settings: higher = more signal;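 also: probe is biotinylated aNog protein used at 0.15 µg/mL for 1 h at 4 C; z-score combines 667 nm fluorescence of each spot with its signal to noise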
[9] = biological target: Torsin-1A-interacting protein 1 (Homo sapiens) (UniProt Q5JTV8); experiment: LAP1 binders from COS7 cell lysate, primary screen, small-molecule microarray, 635/667 nm fluorescence (AID 1116); settings: COS7-hLAP1 lysate binding, 635 nm fluorescence, higher = more signal
[10] = biological target: Alpha-bungarotoxin (Bungarus multicinctus) (UniProt P60615); experiment: alpha-bungarotoxin binders on microarray, profiling panel, artefact control for SMM control protein annotation, biochemical, small-molecule microarray, Alexa647 label, 635/667 nm fluorescence (AID 1117); settings: alpha-BTX-A647 binding fluorescence, higher = more signal
Albumin (Bos taurus) = Albumin (Bos taurus) (UniProt P02769); experiment: bovine serum albumin binders on microarray, profiling panel, artefact control for SMM control protein annotation, biochemical, small-molecule microarray, Alexa647 label, 635/667 nm fluorescence (AID 1118); settings: BSA-A647 binding, fluorescence 635 nm, higher = more signal;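 also: score merges 667 nm emission intensity and signal-to-noise per printed compound spot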
[11] = small-molecule microarray binders of probe aXIP, primary screen, biochemical, NeuroSMM set, 635/667 nm fluorescence (AID 1119); settings: higher = more signal, called active from +8 up or from −8 down;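 also: probe is the protein aXip251-270 applied at 1 µg/mL to compound-printed slides; binding of probe to printed compounds measured as 667 nm fluorescence plus signal to noise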
[12] = small-molecule binders of probe aNOTCH3, primary screen, biochemical, small-molecule microarray, 635/667 nm fluorescence (AID 1120); settings: higher = more signal;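 also: probe is a biotin-tagged antibody raised against NOTCH3 rather than NOTCH3 protein; score merges spot fluorescence near 667 nm with spot signal to noise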
[13] = small-molecule binders of probe aNOTCH2, primary screen, biochemical, small-molecule microarray, 635/667 nm fluorescence (AID 1121); settings: higher = more signal;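 also: score merges feature fluorescence read at 667 nm with its signal to noise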
[14] = biological target: Carbonic anhydrase 2 (Homo sapiens) (UniProt P00918); experiment: CAII small-molecule binders, profiling panel, biochemical, small-molecule microarray, Alexa647-labelled CAII (AID 1122); settings: CAII-A647 binding fluorescence, higher = more signal
[15] = COS7 lysate on small-molecule microarray, probe aHis, 635 nm (AID 1123); settings: COS7 cell lysate, fluorescence, higher = more signal;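 also: z-score combines 667nm fluorescence intensity with signal-to-noise per printed compound spot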
[16] = compound binding in COS7 lysate, probe aLAP1, primary screen, cell lysate, small-molecule microarray (AID 1124); settings: probe aLAP1, fluorescence, higher = more signal;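 also: lysate comes from COS7 cells expressing LAP1 and is applied at 0.3 µg/mL; score merges spot fluorescence near 667 nm with signal-to-noise over triplicate slides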
Sam68 (KHDRBS1) = experiment: Sam68 small-molecule binders, primary screen, biochemical, small-molecule microarray, 635 nm fluorescence (AID 1125); settings: small-molecule microarray binding, higher = more signal;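 also: score merges 667 nm channel intensity with signal to noise over triplicate slides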
[17] = tested on: Chordin-like protein 2 (CHRDL2); experiment: CHRDL2 small-molecule binders, primary screen, biochemical, small-molecule microarray, 635 nm fluorescence (AID 1126); settings: small-molecule microarray binding, fluorescence 635 nm; higher = more signal;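 also: printed compound slides probed with Chrdl2 protein at 4 µg/mL for 1 h at 4 C; score merges 667 nm emission intensity with signal to noise over three replicate slides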
[18] = biological target: Concanavalin-A (Canavalia ensiformis) (UniProt P02866); experiment: ConA small-molecule binders, primary screen, artefact control for SMM control protein annotation, biochemical, small-molecule microarray, Alexa647 label, 635 nm (AID 1127); settings: ConA-A647 binding fluorescence, higher = more signal;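 also: z combines 667 nm emission intensity with signal-to-noise across three replicate slides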
Sequence of Concanavalin-A (Canavalia ensiformis) (P02866 whole entry, looked up): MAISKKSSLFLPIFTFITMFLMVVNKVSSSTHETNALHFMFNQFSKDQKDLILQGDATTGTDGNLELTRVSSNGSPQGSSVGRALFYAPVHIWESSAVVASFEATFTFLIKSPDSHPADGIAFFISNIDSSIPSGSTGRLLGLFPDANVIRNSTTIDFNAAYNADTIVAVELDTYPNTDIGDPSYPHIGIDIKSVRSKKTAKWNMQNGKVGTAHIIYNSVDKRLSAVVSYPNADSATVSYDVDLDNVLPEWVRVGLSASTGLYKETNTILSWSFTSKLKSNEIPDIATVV

Sequence of Albumin (Bos taurus) (P02769 whole entry, looked up): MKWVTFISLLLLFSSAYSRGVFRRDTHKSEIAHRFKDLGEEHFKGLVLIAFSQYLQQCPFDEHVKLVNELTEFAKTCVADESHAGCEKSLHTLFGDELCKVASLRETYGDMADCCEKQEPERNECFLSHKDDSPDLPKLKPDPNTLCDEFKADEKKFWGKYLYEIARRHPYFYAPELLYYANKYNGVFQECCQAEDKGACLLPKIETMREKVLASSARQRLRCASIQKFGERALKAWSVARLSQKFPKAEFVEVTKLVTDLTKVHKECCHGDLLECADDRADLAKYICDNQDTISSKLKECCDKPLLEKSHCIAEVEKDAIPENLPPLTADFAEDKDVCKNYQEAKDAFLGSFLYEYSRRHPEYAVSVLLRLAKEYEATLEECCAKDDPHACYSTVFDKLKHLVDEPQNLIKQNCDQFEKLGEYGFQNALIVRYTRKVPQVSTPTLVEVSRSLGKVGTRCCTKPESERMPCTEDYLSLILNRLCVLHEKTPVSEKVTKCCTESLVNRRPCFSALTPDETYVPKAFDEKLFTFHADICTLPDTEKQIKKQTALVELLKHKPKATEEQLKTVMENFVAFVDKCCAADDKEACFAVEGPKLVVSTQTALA
Sequence of Alpha-bungarotoxin (Bungarus multicinctus) (P60615 whole entry, looked up): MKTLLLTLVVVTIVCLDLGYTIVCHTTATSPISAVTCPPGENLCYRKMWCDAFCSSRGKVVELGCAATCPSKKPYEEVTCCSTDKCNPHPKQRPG
Sequence of Torsin-1A-interacting protein 1 (Homo sapiens) (Q5JTV8 whole entry, looked up): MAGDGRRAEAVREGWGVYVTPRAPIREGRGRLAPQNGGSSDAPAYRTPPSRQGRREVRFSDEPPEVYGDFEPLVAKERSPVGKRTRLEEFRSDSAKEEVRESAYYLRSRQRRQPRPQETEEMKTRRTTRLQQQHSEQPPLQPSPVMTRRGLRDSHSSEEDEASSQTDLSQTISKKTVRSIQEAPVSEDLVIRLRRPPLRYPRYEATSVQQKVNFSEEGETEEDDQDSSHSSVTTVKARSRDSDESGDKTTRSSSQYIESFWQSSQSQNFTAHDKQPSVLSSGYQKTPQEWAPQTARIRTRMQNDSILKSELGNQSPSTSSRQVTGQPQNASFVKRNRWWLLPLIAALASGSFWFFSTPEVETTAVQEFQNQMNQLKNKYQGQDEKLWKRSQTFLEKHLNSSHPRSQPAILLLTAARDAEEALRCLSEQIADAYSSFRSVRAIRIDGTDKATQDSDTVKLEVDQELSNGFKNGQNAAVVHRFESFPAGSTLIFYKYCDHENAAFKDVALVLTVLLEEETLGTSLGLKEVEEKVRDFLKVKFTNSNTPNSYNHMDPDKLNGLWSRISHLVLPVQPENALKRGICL
Sequence of Left-right determination factor 2 (Homo sapiens) (O00292 whole entry, looked up): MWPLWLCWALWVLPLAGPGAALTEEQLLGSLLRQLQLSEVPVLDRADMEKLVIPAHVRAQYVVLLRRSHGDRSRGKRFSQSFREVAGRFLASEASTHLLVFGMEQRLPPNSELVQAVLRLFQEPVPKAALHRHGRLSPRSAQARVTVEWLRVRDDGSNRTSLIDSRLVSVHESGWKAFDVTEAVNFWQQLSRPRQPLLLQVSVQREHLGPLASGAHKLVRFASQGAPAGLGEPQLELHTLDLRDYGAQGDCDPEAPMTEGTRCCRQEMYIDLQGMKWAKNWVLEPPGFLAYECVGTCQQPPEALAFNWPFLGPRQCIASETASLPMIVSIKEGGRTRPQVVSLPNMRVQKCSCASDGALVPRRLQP

Compound	composite z-score [1]	z-score [2]	composite z-score [3]	composite z-score [4]	composite z-score [5]	composite z-score [6]	composite z-score [7]	composite z-score [8]	composite z-score [9]	composite z-score [10]	composite z-score (Albumin (Bos taurus))	composite Z-score [11]	composite z-score [12]	composite z-score [13]	composite z-score [14]	composite z-score [15]	composite z-score [16]	composite z-score (Sam68 (KHDRBS1))	composite z-score [17]	composite z-score [18]
O=C1NC(=O)C2C1C=CC(C(O)c1c(F)cccc1Cl)N2Nc1ccc(Cl)cc1Cl (stereo not given)	0.635	-0.133	-0.536	2.33	1.01	0.0923	0.0782	1.42	2.71	2.76	1.04	0.122 (inactive)	0.525	0.232	0.599	3.11	1.12	0.79	-0.879	0.44
C[C@H]1NC(=O)[C@@]23C(=O)N[C@@H](Cc4ccccc4)C2[C@H](C)[C@@]2(C)O[C@H]2C3/C=C/C/C=C\CNC(=O)[C@H](Cc2ccccc2)NC1=O (stereo not given in full)	0.395	-1.02	0.154	0.15	-0.849	-0.0445	-0.0533	-0.196	-0.285	0.107	-0.474	-0.721 (inactive)	-0.145	-0.127	0.281	0.205	0.0898	0.127	0.636	0.501
NC(=O)NCC#Cc1ccc2c(c1)[C@]1(C(=O)N2)[C@H](C(=O)O)[C@H]2C(=O)O[C@H](c3ccccc3)[C@H](c3ccccc3)N2[C@@H]1c1ccc(OCCO)cc1	1.05	-0.327	-0.288	0.382	0.117	0.0077	0.13	-0.265	0.324	2.01	0.351	-0.131 (inactive)	-0.161	-0.143	0.355	0.822	0.613	1.27	0.241	0.962
CC(CO)N1C(=O)[C@@H]2[C@H]3C(=O)OCC=C[C@H]3OC23C=CCN(C(C)(C)C)C(=O)[C@@H]13 (stereo not given in full)	-1.89	-0.619	-0.7	-0.119	-0.72	0.308	-0.289	-0.158	-1.13	0.193	-0.0964	1.03 (inactive)	-0.242	-0.125	0.852	-0.856	-0.604	-1.05	-0.508	0.251
C[N+](C)(C)CCCCCCNC(=O)[C@H]1C[C@H]2C(=O)NCC(=O)N2[C@H]1c1ccc(O)cc1	1.34	1.4	1.03	0.14	-1.16	-0.0846	0.21	-0.507	-0.489	0.713	-0.0386	1.17 (inactive)	-0.114	-0.149	0.422	1.21	0.255	1.12	0.856	0.758
O=C1N(Cc2ccccc2)c2ccccc2[C@@H]2OC(c3ccc(OCCCO)cc3)=N[C@]12Cc1ccccc1	1.45	-2.69	0.0601	1.05	-0.338	0.0037	0.138	0.0705	0.685	0.807	-0.34	-0.296 (inactive)	-0.0362	-0.0146	0.607	2.23	-0.327	1.3	0.29	1.11
